Screening data from PubChem BioAssay.
The list is not random: actives were taken first. Their share in the collection is about 0.58%.
Y pestis TopoI: Yersinia pestis topoisomerase I inhibitors, primary screen, biochemical, cleavage product accumulation, plate reader, single point. DNA topoisomerase I (Yersinia pestis CO92). Y. pestis Topo-I cleavage product accumulation. activity, % at 10 µM. hit rate 0.064% among 360,000. AID 504884, 2011; in the data active = activity above about 50%, passing the limit was not always enough
Vc quorum ag: inducers of Vibrio cholerae quorum light production without autoinducers, primary screen, BH1578 luxS cqsA deficient, single point; V. cholerae BH1578 lux reporter, luminescence, 6 h; activation, % at 18.7 µM; hit rate 0.16% among 350,000; AID 588436, 2011; in the data active = activation mostly above about 9.7%, no sharp cut-off
BioA inh-1: M. tuberculosis BioA enzyme inhibitors, primary screen, biochemical, plate reader, single point, HTS. 7,8-diaminopelargonic acid synthase BioA (Mycobacterium tuberculosis). purified M. tuberculosis BioA enzyme. inhibition, % at 9.99 µM. hit rate 0.096% among 360,000. AID 602481, 2012; in the data active = inhibition above about 40%
FadD28 FP inh: inhibitors of FadD28 bisubstrate probe binding, primary screen, biochemical, fluorescence polarization, single point; Mycobacterium tuberculosis FadD28 fatty-acid-AMP ligase; inhibition, % at 12.5 µM; hit rate 0.22% among 360,000; AID 588549, 2011; in the data active = inhibition above about 8.5%, passing the limit was not always enough
TcdB GH inh: TcdB glycohydrolase inhibitors, primary screen, biochemical, single point, plate reader. Toxin B (Clostridioides difficile), P18177. hit rate 0.24% among 350,000. TcdB glycohydrolase enzymatic assay. inhibition, % at 9.99 µM; in the data active = inhibition above about 10%
BioA inh-2: Mtb BioA enzyme inhibitors, dose response, biochemical, plate reader, cherry-pick samples, set 03; shares compounds with BioA inh-1; purified BioA enzyme; max activity, %; 310 tested, under 10 active;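 also: top concentration of the dilution series was 10 µM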
Target sequence (P9WQ81 whole entry, looked up): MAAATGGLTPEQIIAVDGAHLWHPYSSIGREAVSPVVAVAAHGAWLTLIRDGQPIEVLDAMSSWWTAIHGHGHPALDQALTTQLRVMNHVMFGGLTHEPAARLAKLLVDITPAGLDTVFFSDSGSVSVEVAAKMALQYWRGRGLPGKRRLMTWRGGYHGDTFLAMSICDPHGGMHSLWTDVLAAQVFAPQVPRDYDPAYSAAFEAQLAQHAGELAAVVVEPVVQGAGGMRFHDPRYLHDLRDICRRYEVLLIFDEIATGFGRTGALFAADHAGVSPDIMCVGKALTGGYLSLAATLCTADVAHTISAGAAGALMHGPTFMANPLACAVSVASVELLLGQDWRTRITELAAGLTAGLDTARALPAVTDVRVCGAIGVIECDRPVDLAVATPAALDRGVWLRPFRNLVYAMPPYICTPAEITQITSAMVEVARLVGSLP
HepG2 tox 2: cytotoxicity in HepG2 cells, dose response, cytotoxicity control, cell-based, plate reader, cherry-pick, two tests. max activity, %. 310 tested, under 10 active. shares compounds with BioA inh-1
NIH3T3 tox 5: cytotoxicity in NIH3T3 fibroblasts, dose response, cytotoxicity control, cell-based, plate reader, cherry-pick, two tests. shares compounds with BioA inh-1. activity change, negative = cytotoxicity, % at 26 µM. 310 tested, under 10 active. AID 651900, 2012
A number is an active result. Unless noted, no rule for the calls is given here.

`COc1ccccc1N(CC(=O)NCCSc1ccccc1)S(C)(=O)=O` gave Y pestis TopoI inactive, Vc quorum ag inactive, BioA inh-1 inactive and FadD28 FP inh inactive.
COc1ccccc1S(=O)(=O)N[C@@H]1CC[C@@H](CC(=O)NCc2cc(F)cc(F)c2)O[C@@H]1CO was read as TcdB GH inh inactive.
For O=C(Cc1cccs1)Nc1ccc(-c2nnc(-c3ccco3)o2)cc1 the results were Y pestis TopoI inactive, Vc quorum ag inactive, FadD28 FP inh inactive and TcdB GH inh inactive.
Screening O=C(Cn1cc(C(F)(F)F)cc(Cl)c1=O)NC1CCS(=O)(=O)C1 (stereo not given) returned Y pestis TopoI inactive, Vc quorum ag inactive, BioA inh-1 inactive, FadD28 FP inh inactive and TcdB GH inh inactive.
For O=C(O)c1ccc(N=N/C(=N\Nc2ccc(C(=O)O)cc2)c2ccccc2)cc1 the results were Y pestis TopoI inactive, Vc quorum ag inactive, BioA inh-1 inactive, FadD28 FP inh inactive and TcdB GH inh inactive.
For CC(C)(C)[S@@](=O)N1Cc2cc(C(=O)NCc3ccccc3F)nc(-c3cccc(-c4cccnc4)c3)c2[C@H]1CCO the results were BioA inh-1 inactive and TcdB GH inh inactive.
For CC(C)NC(=O)N(C)C[C@@H]1Oc2c(NC(=O)Nc3ccc4c(c3)OCO4)cccc2C(=O)N([C@@H](C)CO)C[C@@H]1C the results were BioA inh-1 inactive.
CC1Cc2nc(SCC(=O)N3CCOCC3)n(-c3ccccc3)c(=O)c2S1 (stereo not given) was read as Y pestis TopoI inactive, Vc quorum ag inactive, BioA inh-1 63, FadD28 FP inh inactive, TcdB GH inh inactive, BioA inh-2 inactive, HepG2 tox 2 inactive and NIH3T3 tox 5 inactive.
Screening Cc1ccc(/C=C(\CCC(=O)O)c2nc3ccccc3s2)cc1[N+](=O)[O-] returned Y pestis TopoI inactive, Vc quorum ag inactive, BioA inh-1 90, FadD28 FP inh inactive, TcdB GH inh inactive, BioA inh-2 inactive, HepG2 tox 2 inactive and NIH3T3 tox 5 inactive.
O=C(CSc1nc2c(c(=O)n1-c1ccccc1)SCC2)N1CCN(c2ccccc2)CC1 was read as Y pestis TopoI inactive, Vc quorum ag inactive, BioA inh-1 47, FadD28 FP inh inactive, TcdB GH inh inactive, BioA inh-2 inactive, HepG2 tox 2 inactive and NIH3T3 tox 5 inactive.
COc1ccccc1S(=O)(=O)N1CC[C@@H]2[C@H](CO)Nc3ccc(-c4ccccc4)cc3[C@@H]21 was read as BioA inh-1 43, TcdB GH inh inactive, BioA inh-2 inactive, HepG2 tox 2 inactive and NIH3T3 tox 5 inactive.
Screening COC(=O)C1C(=O)C=C(Nc2ccc(F)cc2)CC1c1ccc(OC)cc1 (stereo not given) returned Y pestis TopoI inactive, Vc quorum ag inactive, BioA inh-1 75, FadD28 FP inh inactive, BioA inh-2 inactive, HepG2 tox 2 inactive and NIH3T3 tox 5 inactive.
For COc1ccccc1-c1cn[nH]c1-c1ccc(OCc2ccc(F)cc2)cc1O the results were Y pestis TopoI inactive, Vc quorum ag inactive, BioA inh-1 inactive, FadD28 FP inh inactive and TcdB GH inh inactive.
For CC(C)(C)[S@](=O)N1Cc2cc(C(=O)NCc3ccccc3F)nc(-c3cccc(-c4cccnc4)c3)c2[C@@H]1CCO the results were BioA inh-1 42, TcdB GH inh inactive, BioA inh-2 inactive, HepG2 tox 2 inactive and NIH3T3 tox 5 inactive.
O=C(Nc1cccnc1)c1cc2nc(C3CC3)cc(C(F)(F)F)n2n1 was read as Y pestis TopoI inactive, Vc quorum ag inactive, BioA inh-1 90, FadD28 FP inh inactive, BioA inh-2 inactive, HepG2 tox 2 inactive and NIH3T3 tox 5 inactive.
Cn1nnc2cc(C(=O)N3CCC(c4ccccc4)C3)ccc21 (stereo not given) was read as Y pestis TopoI inactive, Vc quorum ag inactive, BioA inh-1 66, FadD28 FP inh inactive, BioA inh-2 inactive, HepG2 tox 2 inactive and NIH3T3 tox 5 inactive.
Screening Cc1ccccc1-c1cnc2c(c1)C(=O)N([C@@H](C)CO)C[C@H](C)[C@H](CN(C)Cc1cccnc1)O2 returned BioA inh-1 inactive and TcdB GH inh inactive.
Screening CCCNC(=O)N1C[C@H]2[C@@H](c3ccccc31)[C@@H](CO)N2CC1CCCCC1 returned BioA inh-1 inactive.
CCOc1ccc(-n2c(SCC(N)=O)nc3c(c2=O)SCC3)cc1 was read as Y pestis TopoI inactive, Vc quorum ag inactive, BioA inh-1 41, FadD28 FP inh inactive, BioA inh-2 inactive, HepG2 tox 2 inactive and NIH3T3 tox 5 inactive.
For NC(=O)c1ccc(Oc2cccc3cccnc23)c([N+](=O)[O-])c1 the results were Y pestis TopoI inactive, Vc quorum ag inactive, BioA inh-1 42, FadD28 FP inh inactive, TcdB GH inh inactive, BioA inh-2 inactive, HepG2 tox 2 inactive and NIH3T3 tox 5 inactive.
`CS(=O)(=O)Nc1ccc2c(c1)[C@H]1C[C@H](CC(=O)N3CCc4ccccc4C3)O[C@H](CO)[C@H]1O2` gave BioA inh-1 inactive and TcdB GH inh inactive.
`Cc1ccc(/C=C/C(=O)NCc2ccc(S(N)(=O)=O)cc2)o1` gave Y pestis TopoI inactive, Vc quorum ag inactive, FadD28 FP inh inactive and TcdB GH inh inactive.
O=C(CSc1nc2c(c(=O)n1-c1ccccc1)SCC2)N1CCOCC1 was read as Y pestis TopoI inactive, Vc quorum ag inactive, BioA inh-1 88, FadD28 FP inh inactive, TcdB GH inh inactive, BioA inh-2 inactive, HepG2 tox 2 inactive and NIH3T3 tox 5 inactive.
Cc1noc(C)c1S(=O)(=O)Nc1ccc2c(c1)C(=O)N([C@@H](C)CO)C[C@@H](C)[C@@H](CN(C)C(=O)Nc1ccccc1)OCCCC[C@@H](C)O2 was read as BioA inh-1 inactive and TcdB GH inh inactive.
For COCC(=O)Nc1ccc2c(c1)C(=O)N(C)[C@H]1CC[C@@H](CC(=O)NCCc3ccccc3)O[C@H]1CO2 the results were BioA inh-1 inactive and TcdB GH inh inactive.
`Cc1ccc(NC2(C(N)=O)CCCC2)cc1` gave Y pestis TopoI inactive, Vc quorum ag inactive, BioA inh-1 inactive, FadD28 FP inh inactive and TcdB GH inh inactive.
Screening COc1ccc(C(C)NC(=O)Nc2ccc(C(C)=O)cc2)cc1OC (stereo not given) returned Y pestis TopoI inactive, Vc quorum ag inactive, BioA inh-1 43, FadD28 FP inh inactive, TcdB GH inh inactive, BioA inh-2 inactive, HepG2 tox 2 inactive and NIH3T3 tox 5 inactive.
Screening CO[C@H]1CN(C)C(=O)c2ccc(NC(C)=O)cc2OC[C@H](C)N(C(=O)c2ccccc2F)C[C@@H]1C returned BioA inh-1 inactive.
